This passage reports inhibition results from PubChem BioAssay AID449762 (Southern Research Specialized Biocontainment Screening …, 2010).

“And” between values parts separate entries of the source, which are not always exact repeats. Equal entries are not always repeated. About 1,900 (0.58%) of roughly 330,000 compounds were called active. About 4% were inconclusive and are not listed. The list is a sample of the results. Entries with a potency or affinity are not part of this list. A number with no mark means an inactive call. Rule as the data show it: inconclusive = inhibition above about 70% without an active follow-up result; inactive = below that.

This experiment is described as follows: M. tuberculosis growth inhibition, HTS (AID 449762).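 Also: bacterial growth assessed after seven days of incubation.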 As to conditions: M. tuberculosis H37Rv growth inhibition, 7H9 media; at 25 µM; active compounds read high.
What is called inhibition is the drop in the measured response relative to a control, in per cent. `O=C(O)c1cc(N2C(=O)C3C4C=CC(C4)C3C2=O)ccc1NCc1cccnc1` (stereo unspecified): the inhibition is 4.01%.
Consider `CCN(c1cc(C)cc(C)c1)S(=O)(=O)c1nnc(NC(=O)C(C)(C)C)s1`, for which the inhibition is 5.8%.
In the case of `N/C(=N\OS(=O)(=O)c1cc(Cl)ccc1Cl)c1ccncc1`, the inhibition is 1.49%.
On to `Cc1ccc(-c2c(C(=O)N/N=C/c3ccc(OC(C)C)cc3)nnn2-c2nonc2N)cc1`, for which the inhibition was 5.21%.
Consider `CCN1CCN(C(=O)C2CCN(Cc3nc(-c4cccc(Cl)c4)oc3C)CC2)CC1`, for which the inhibition is -0.4%.
For the compound `Cc1oc(-c2cccc(Cl)c2)nc1CN1CCC(C(=O)N2CCN(c3ccccn3)CC2)CC1`, the inhibition was 16.8%.
Consider `C=CCn1c(O)c(C(C)=NCCc2ccccc2)c(=O)[nH]c1=O`, for which the inhibition is -9.8%.
On to `COc1cccc(NC(=O)c2cc(CN3C(=O)c4ccccc4C3=O)ccc2OC)c1`, for which the inhibition was -11.3%.
Consider `Cc1cc(C)cc(C(=O)O/N=C(\N)c2ccc(Br)cc2)c1`, for which the inhibition was 2.33%.
Take `Cc1ccc(C(=O)O/N=C(\N)c2ccc(Br)cc2)cc1`: the inhibition was 17.7%.
Then `Cc1ccc(-c2csc3ncnc(NCCC(=O)O)c23)cc1C`, with 3.2%.
For `COC(=O)C1=C(C)N(C)C(=O)NC1c1cc2c(cc1Br)OCO2` (stereo unspecified), the inhibition was -1.06%.
Turning to `COc1cccc(N2CCN(Cc3nc(N)nc(N4CCCc5ccccc54)n3)CC2)c1`, the inhibition was 55.4%.
For `Nc1nc(CN2CCN(c3cccc(Cl)c3)CC2)nc(N2CCCc3ccccc32)n1`, the inhibition was 34.9%.
`O=S(=O)(Cc1cc(Cl)nc(-c2ccncc2)n1)c1ccccc1`: the inhibition was 3.28%.
Then `Cc1ccn2c(NC3CCCCC3)c(-c3cccc(SC4CCCCC4)c3)nc2c1`, with 48.6%.
Then `Cc1ccn2c(NC3CCCC3)c(-c3ccncc3)nc2c1`, with -13.9%.
Then `CC(C)CC(NS(=O)(=O)c1ccc2c(c1)oc(=O)n2C)C(=O)NCc1cccnc1` (stereo unspecified), with -12.4%; and `COCCCN1C(=O)c2ccc(C(=O)Nc3cccc(OC)c3)cc2C1=O`, with -8.36%.
With `COc1ccc(CCNC(=O)c2ccc([N+](=O)[O-])cc2Cl)cc1OC`, the inhibition is -2.83%.
Then `CCc1cc(C(=O)NC2CCCN(Cc3ccccc3F)C2)n(C)n1` (stereo unspecified), with 6.68%.
With `CC(C)CN(C(=O)CCC(=O)OC(C)C(=O)Nc1cccc(C#N)c1)c1c(N)n(CC(C)C)c(=O)[nH]c1=O` (stereo unspecified), the inhibition is -4.92%.
For `COC(=O)CSc1nnc(COc2ccc3ccccc3c2)o1`, the inhibition is -6.41%.
Turning to `CCOC(=O)CSc1nnc(COc2ccc3ccccc3c2)o1`, the inhibition is 6.46%.
For `COc1ccc(N2CCN(C(=O)CCS(=O)(=O)c3ccc4c(c3)NC(=O)C(C)S4)CC2)cc1` (stereo unspecified), the inhibition was 6.18%.
Then `Cc1ccc(C(=O)Oc2ccc(Br)cc2C(=S)N2CCOCC2)cc1`, with 11.3%; and `O=Cc1c(NCc2ccc(Cl)cc2)c2ccccc2[nH]c1=O`, with 2.94%; and `CCCN(CC(=O)Nc1ccccc1OC)C(=O)CCC(=O)c1ccc(OCC)cc1`, with 3.5%.
Turning to `CCc1ccc(CNC(=O)C2Cc3cc(S(=O)(=O)N4CCCC4)ccc3N2C(C)=O)cc1` (stereo unspecified), the inhibition is -2.81%.
Then `CSc1ccc(CNC(=O)C2Cc3cc(S(=O)(=O)N4CCCC4)ccc3N2C(C)=O)cc1` (stereo unspecified), with 2.84%; and `C=CCN(CC=C)C(=O)C[n+]1ccc(C(N)=O)cc1`, with 6.91%; and `COCCN1C(=O)C(=O)/C(=C(/O)c2ccc(S(=O)(=O)N3CCCCC3)cc2)C1c1ccc(O)c(OC)c1` (stereo unspecified), with -2.3%.
As for `CN(c1ccccc1)S(=O)(=O)c1cccc(NC(=O)CSc2nnc(N)s2)c1`, the inhibition was 3.34%.
In the case of `O=C1Nc2ccc(Br)cc2/C1=C/c1ccc(C(=O)O)cc1`, the inhibition was 0.13%.
In the case of `O=C(CC1(O)C(=O)Nc2ccc(Br)cc21)c1ccc2c(c1)OCO2` (stereo unspecified), the inhibition is -6.14%.
On to `CC(C)C(=O)Nc1c2c(nn1-c1ccc([N+](=O)[O-])cc1)CS(=O)(=O)C2`, for which the inhibition is 3.07%.
Then `Cc1ccc(F)cc1NC(=O)c1c(-c2ccccc2)noc1C`, with -8.46%; and `CCOc1ccc(C(=O)Nc2ccc3nc(N4CCN(CC)CC4)cc(C)c3c2)cc1`, with 43.7%.
Then `CCOc1[nH]n(-c2ccccc2)c(=O)c1C=Nc1ccccc1`, with 19%; and `CCOc1[nH]n(-c2ccccc2)c(=O)c1C=Nc1ccc(C)cc1`, with 9.52%; and `Cc1ccccc1-n1c(-c2ccc([N+](=O)[O-])cc2)nc2ccccc2c1=O`, with 2.55%.
`COc1ccc(NC(C)=O)c(C)c1`: the inhibition is -2.52%.
`c1ccc(-c2nc(-c3ccncc3)n[nH]2)nc1`: the inhibition is -0.34%.
In the case of `c1ccc(-c2n[nH]c(-c3ccccn3)n2)nc1`, the inhibition was -3.4% and -2.35%.
With `O=C(NCc1ccccc1F)c1cc(=O)[nH]c2ccccc12`, the inhibition was 1.18%.
For `Cc1ccc2nsnc2c1S(=O)(=O)N1CCOCC1`, the inhibition is -4.54%.
As to `COc1ccc(CCNC(=O)c2ccc(CNS(=O)(=O)c3cc(C)ccc3C)cc2)cc1OC`, the inhibition is -3.98%.
As to `O=S(=O)(Nc1ccccn1)c1ccc(Br)cc1`, the inhibition was 10.2%.
In the case of `Cc1c(NS(=O)(=O)c2ccc(Br)cc2)c(=O)n(-c2ccccc2)n1C`, the inhibition was 0.05%.
Then `O=C(c1cc(F)ccc1F)C1CCCN(CCCc2ccccc2)C1` (stereo unspecified), with 10.3%; and `CC(CCc1ccccc1)NC(=O)COC(=O)C1CCC(C(C)(C)C)CC1` (stereo unspecified), with 6.62%; and `CN1CCc2c(OCC(=O)N3CCC(Cc4ccccc4)CC3)cccc2C1=O`, with 5.02%.
On to `Cc1cc(NC(=O)c2cccs2)n(-c2nc3ccccc3[nH]2)n1`, for which the inhibition is 57.9%.
For `Cc1cc(NC(=O)c2ccc(C)s2)n(-c2nc3ccccc3[nH]2)n1`, the inhibition is 56.9%.
With `CCn1nnnc1SCC(=O)N1CCCCC1`, the inhibition is 0.5%.
Then `O=C1N/C(=N/N=C/c2ccc(O)cc2)SC1Cc1ccccc1` (stereo unspecified), with -5.03%; and `O=C1NC(=Nc2ccccc2)SC1Cc1ccccc1` (stereo unspecified), with -10.5%.
Turning to `CCC(Sc1nc2ccc(N)cc2s1)C(=O)Nc1nccs1` (stereo unspecified), the inhibition was 61%.
Then `C[n+]1cnn2c1SCC1(COC1)C2`, with 3.72%; and `O=C(CNC(=O)c1ccc(Cl)cc1)c1ccccc1`, with -1.27%; and `O=C(CNC(=O)c1ccc(F)cc1)c1ccc(Cl)cc1`, with 6.46%.
In the case of `C=C(C)Cn1c(C)cc(C)c(S(=O)(=O)c2cccc(C)c2)c1=O`, the inhibition was -7.99%.
Then `CCOc1cc(CNc2ccc(Br)cc2)cc(Br)c1OCC(=O)NC(C)(C)C`, with -3.44%; and `Cc1nc2ccccc2c2oc(C(=O)N3CCN(c4ccc([N+](=O)[O-])cc4)CC3)cc12`, with 26.2%; and `CC(=O)c1ccc(N2CCN(C(=O)c3cc4c(C)nc5ccccc5c4o3)CC2)cc1`, with 4.42%.
For `O=C(CCS(=O)(=O)c1ccc(Cl)cc1)N1CCN(c2ccccc2F)CC1`, the inhibition was -3.9%.
Turning to `COc1ccc(OC)c(CN2CCN(C(=O)CNC(=O)c3cc(C)cc(C)c3)CC2)c1`, the inhibition was 1.7%.
Then `COc1ccc(OC)c(CN2CCN(C(=O)CCNC(=O)c3ccc(Br)cc3)CC2)c1`, with -2.93%.
For `CCc1cc(C(=O)NN2C(=O)NC3(CCCCC3)C2=O)sc1C`, the inhibition was -5.54%.
Then `Cc1ccc(NC(=O)c2sc(Cl)nc2-c2ccccc2)cc1`, with 1.87%; and `O=C(NC1CCCCCC1)c1cc(S(=O)(=O)N2CCOCC2)ccc1N1CCCCC1`, with -7.36%; and `CCCCCCCNC(=O)C1(CC2CC(c3ccccc3)=NO2)CCNCC1` (stereo unspecified), with -6.2%.
With `CCCCCCCNC(=O)C1(CC2CC(c3cccc(Br)c3)=NO2)CCN(C(=O)Cc2ccc(F)cc2)CC1` (stereo unspecified), the inhibition was 1.04%.
Then `Cc1ccc(-n2c(SCC(=O)NCCN3C(=O)CSC3=O)nnc2-c2ccccc2)cc1`, with -2.1%; and `O=C(Nc1ccc(-c2csc(Nc3ccccc3)n2)cc1)c1cccc(C(F)(F)F)c1`, with 1.22%; and `O=C(Nc1ccc(-c2csc(Nc3cccc(C(F)(F)F)c3)n2)cc1)c1ccccc1`, with 50.9%.
As to `Cc1ccc(C(=O)N/N=C2\CCCc3ccccc32)c(C)c1`, the inhibition was -7.5%.
Consider `O=C(N/N=C1\CCCc2ccccc21)c1ccccc1Cl`, for which the inhibition was 5.05%.
Consider `CCOc1ccc(CN(C)C(=O)c2cccnc2OCC)cc1OC`, for which the inhibition was -1.02%.
Regarding `CCOc1ccc(C(C)NC(=O)Nc2ccc(F)cc2F)cc1` (stereo unspecified), the inhibition is 6.1%.
Take `C(=N\Nc1nc2ccccc2[nH]1)/c1ccccc1`: the inhibition was 33.3%.
Then `Cn1c(/C=N/c2nc3ccccc3[nH]2)nc2ccccc21`, with 43.9%; and `CCOc1ccc(OCCNC(=O)C(NC(=O)c2c(F)cccc2F)C(C)C)cc1` (stereo unspecified), with -12.3%.
In the case of `COc1ccc(Nc2nnc(SC(C)C(=O)NC3CC3)s2)cc1` (stereo unspecified), the inhibition was -1.49%.
For `Cc1c(NC(=S)N/N=C/c2cccc(O)c2)c(=O)n(-c2ccccc2)n1C`, the inhibition was -10.1%.
Then `N=c1c2c(-c3ccccc3)c(-c3ccccc3)n(Cc3ccco3)c2ncn1CCCO`, with 16.4%; and `N=c1c2c(-c3ccccc3)c(-c3ccccc3)n(Cc3ccco3)c2ncn1CCO`, with 52.9%.
Then `O=C(Oc1ccccc1C(=S)N1CCOCC1)c1ccc([N+](=O)[O-])cc1[N+](=O)[O-]`, with 38.5%.
Then `O=C(C1=C(O)C(=O)N(CCOCCO)C1c1cccc([N+](=O)[O-])c1)c1cccs1` (stereo unspecified), with -3.54%.
With `Cc1ccc(-c2cc(C(=O)N3CC(C)OC(C)C3)c3ccccc3n2)o1` (stereo unspecified), the inhibition was -3.5%.
Then `COc1ccc2nc(NC(=O)C3CSC4(C)CCC(=O)N34)sc2c1` (stereo unspecified), with 8.66%.
